This excerpt belongs to a sample that is enriched for hits.
Pf Dd2 growth = qHTS Primary assay for Inhibitors of Plasmodium falciparum Dd2 growth in vitro; AID 1347417, 2020; P. falciparum Dd2 growth, SYBR Green, 72 h; hit rate 4.3% among 120,000; Potency, µM (doses to about 28.9 µM), inactives show at the highest dose activity, negative = inhibition, actives largely listed as inhibitors; active = well fitted inhibition curve with a large enough effect;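 note: plate controls were DMSO vehicle for no effect and reference drug for full effect; nearly all actives have a fitted effect of over 65% in size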
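Infected erythrocytes (Dd2, 0.3% parasitemia, 2.5% hematocrit final) are added to compound in RPMI-1640/Albumax II medium, grown 72 h at 37C in low oxygen, then lysed with saponin/Triton-X containing SYBR Green and read by fluorescence.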
Active calls of the source: *; i = inactive; ! = a repeat was not active; [ ] = dose if it differs, or a comment. Potency is the fitted concentration of half-maximal effect.

SMILES	Pf Dd2 growth
CO[C@H]1C(=O)N(C2CCN(C(=O)c3cccc(C#N)c3)CC2)[C@H]1c1ccncc1	29.6%
O=C(CN1C(=O)CNC1=O)N1C[C@H](CO)C[C@H](CN2CCOCC2)C1	-4.8%
Cn1cnnc1-c1nn(C)c2c1CN(C(=O)c1n[nH]c3c1CCCCCC3)CC2	i
N#Cc1ccccc1CN1CCCC(C(=O)NCc2ccccc2)CCNC(=O)CC1 (stereo unspecified)	i
CCN(CC)c1ccc(C(=O)Nc2ccc3nc(N(CC)CC)cc(C)c3c2)cc1	-17.9%
CCN(CC)c1cc2c(cc1F)c(=O)c(S(=O)(=O)c1ccccc1)cn2C	-22.9%
NC(=O)C1CCCN(Cc2ccc(-c3cnc4c(OCc5ccccc5)nccn34)cc2)C1 (stereo unspecified)	-10.2%
c1cncc(CN2CCC[C@H]2c2nc(-c3ccc(-n4ccnc4)nc3)no2)c1	8.91µM*
COc1ccc(NC(=O)Cn2cnnn2)c(NC(=O)C(C)C)c1	11.9%
Cc1nc(C2CCCN(C(=O)C3(C(N)=O)CC3)C2)cc(N2CCCC2)n1 (stereo unspecified)	0.5%
Cn1cc(C(=O)Nc2ccc3c(c2)C(=O)N2CCC[C@H]2C(=O)N3)c2ccccc21	i
CNC(=O)c1ccc2c(c1)OCCN(c1ccccc1)C2	i
COc1ccc(-c2n[nH]c3c2CC(=O)N(Cc2ccccn2)C3)cn1	7.4%[44.1 µM]
COc1ccc(C)cc1NC(=O)N1CCC(OC2CCN(S(C)(=O)=O)CC2)CC1	13.7%
CC1=C[C@@H](CN2CCN(CCO)CC2)[C@H](C(C)C)C[C@H]1Cc1nnc(-c2ccc([N+](=O)[O-])cc2)o1	2.51µM*
O=C(CN1C(=O)C(c2ccccc2)=NC12CCCC2)NCc1ccc(F)cc1	i
Cc1ccc(NC(=O)Nc2ccccc2)c(=O)n1CC(=O)NCC1CCCO1 (stereo unspecified)	-12.8%
CCC1=Nc2cc(C(=O)NCc3ccc(F)cc3)ccc2Sc2ccc(C)cc21	5.62µM*
COc1ccc(-c2nc(C3CC3)nc3c2CCN(Cc2ccccc2)CC3)cc1	5.01µM*
Cc1cc(=O)oc2cc(OCC(=O)Nc3ccc(O)c(C(=O)O)c3)ccc12	5.2%
O=C(c1ccc2cc[nH]c2c1)N1CCC2(CC1)CC(Cc1cccc(F)c1)CCO2 (stereo unspecified)	i
CCN1CCC(N2CC[C@@H]3C(=O)NCCCCCCN(Cc4ccncc4)[C@@H]3C2)CC1	3.9%
CN(C)C(=O)[C@@H]1CN(Cc2cccnc2)C[C@H]1CO	15.2%
COc1cccc(CCc2nc(-c3nnn4c3COC(c3ccc(Cl)cc3)C4)no2)c1 (stereo unspecified)	-23.6%
COc1ccccc1N1CCN(C(=O)c2c(C)oc3ncn(CC(C)C)c(=O)c23)CC1	8.4%
SMILES	Pf Dd2 growth
Cc1ccc(S(=O)(=O)N2CCC(C(=O)Nc3ccc(Oc4ccccc4)cc3)CC2)cc1	-0.6%
O=C(c1ccoc1)N1CCC2(CC1)CN(Cc1ccccc1)CC2CO (stereo unspecified)	i
CC(C)(C)C(=O)N1CC[C@@H](CC(=O)O)[C@@H](CC2=NCCc3ccc(C(C)(C)C)cc32)C1	-11.3%[44.1 µM]
O=C(NCCSc1c(-c2ccc(Cl)cc2)[nH]c2ccccc12)c1ccc(S(=O)(=O)N2CCOCC2)cc1	8.91µM*
Cc1cccc(NC(=O)Cn2c(=O)n(CC3CCC(C(=O)NCCc4ccccc4)CC3)c(=O)c3ccccc32)c1C (stereo unspecified)	i
CCNC(=O)N1CCCN(C)c2ccccc21	6.2%
Cc1nnc(-c2cc(C(=O)NCCN(C)C)ccn2)n1CCc1ccccc1	i
CC1=C[C@@H](CNC(=O)C2CCCCC2)[C@H](C(C)C)C[C@H]1CC(=O)NCc1cccnc1	-22.0%[44.1 µM]
O=C(Cn1ncc2c3ccccc3n(Cc3cccc(Cl)c3)c2c1=O)NCCCc1ccccc1	-6.1%
O=C1NC2(CCCN(Cc3ccc(C(F)(F)F)cc3)C2)COc2ccccc21 (stereo unspecified)	11.2µM*!
COC1C(=O)N(C2CCN(S(=O)(=O)c3c(C)noc3C)CC2)C12CCOCC2 (stereo unspecified)	-1.7%
CN(C)CCCNC(=O)C1CCCN(S(=O)(=O)c2ccccc2)CCC(=O)NCC1 (stereo unspecified)	i
COc1ccc(C(=O)N2CCC(n3cc(-c4nc(-c5ccccc5)no4)nn3)CC2)cc1	1.26µM*
CN(C)[C@@H]1CN(C(=O)c2cc(F)cc(F)c2)C[C@H]1CO	11.4%
O=C(c1cccc(F)c1)N1CCC(c2n[nH]c(=O)n2-c2ccccc2)CC1	-11.1%
Cn1ccc(CN2CCn3c(nn(-c4ccc(F)cc4F)c3=O)C2)n1	-1.9%
c1ccc(C2CNC2)nc1	-2.1%[76.6 µM]
O=C(c1ccccc1Cl)N1CCN(CCc2ccccn2)CC1	3.55µM*
COCCN(CCOC)CC[C@@H]1CC[C@H](O)[C@@H](C(=O)Nc2ccccc2)O1	15.8µM*
O=C1N2CCCC2CN1C1CCN(Cc2ccccn2)CC1 (stereo unspecified)	-16.4%[44.1 µM]
CCn1cc(CNC(=O)c2cc(-c3ccc(C)c(C)c3)nc3ccccc23)c(C)n1	i
Cc1cc(C(F)(F)F)nn1CC(=O)N1CCCC(c2[nH]ccc2C(N)=O)C1 (stereo unspecified)	i
Cc1cc(C(=O)N2C[C@@H](CO)[C@H](c3ccccn3)C2)nn1C	26.6%
Cn1cc(CN2CCNc3cc(Nc4cccnc4)ncc3C2)cn1	-0.9%[44.1 µM]
COCCOc1ccc2c(n1)CCN(C(=O)C1(c3ccc(OC)cc3)CC1)C2	7.08µM*
SMILES	Pf Dd2 growth
NS(=O)(=O)c1ccc(CCNc2nc3c(-c4cccc(F)c4)nnn3c3ccc(Cl)cc23)cc1	11.2µM*
COc1ccc(CNC(=O)C2CCc3nc(N4CCN(C(C)=O)CC4)sc3C2)cc1 (stereo unspecified)	i
CC(=O)N1CCC(n2nccc2NC(=O)Nc2ccccc2C)CC1	-5.1%
O=C(c1ccc2c(c1)N(Cc1c(F)cccc1Cl)C(=O)c1ccccc1S2)N1CCC2(CC1)OCCO2	10µM*
COc1ccc(Nc2cnc3ccc(-c4ccc(OC)c(OC)c4)nn23)cn1	i
O=C(CC1CCCN(c2cnn(CC3CC3)c(=O)c2)C1)NCc1cc(F)ccc1F (stereo unspecified)	i
O=C(NCc1cccs1)c1ccc2c(c1)sc1nc(-c3ccc(F)cc3)cn12	-11.7%
O=C(CC1N=C2c3ccccc3N=C(SCc3ccc(Cl)cc3)N2C1=O)NCc1cccs1 (stereo unspecified)	91.8%
COc1cc2c(cc1OC)C(CNC(=O)c1ccc(C)cc1)N(C(=O)NC(C)C)CC2 (stereo unspecified)	-1.8%
CNCCN1C(=O)CC[C@H]2CN(c3nccc(C(F)(F)F)n3)CC[C@H]21	-22.5%
CCC1Oc2ccc(NC(=O)C3CCCC3)cc2CN(Cc2ccccc2Cl)C1=O (stereo unspecified)	-17.5%
CCCCNC(=O)CN1C(=O)COc2ccc(S(=O)(=O)N3CCCC3)cc21	32.3%
CCOc1ccccc1CN1CCC2(CCN(C(=O)NC3CCCC3)CC2)Oc2ccccc21	-3.6%
O=C1N[C@H](Cc2ccc(O)cc2)C(=O)N2CC[C@H](NS(=O)(=O)c3ccc(Cl)cc3)C[C@@H]12	i
O=c1c2c(n(Cc3ccccc3)n1-c1ccccc1)CN(Cc1ccc3[nH]ccc3c1)CC2	3.16µM*

Screening results as filed in PubChem.
